High-throughput results: PubChem BioAssay, National Center for Advancing Translational Sciences (NCATS)
NPSR antagonist: antagonists of human neuropeptide S receptor cAMP signaling; CHO-NPSR cells, cAMP TR-FRET, antagonist mode; Potency, µM (doses to about 38.3 µM), without a hit: at the top dose activity change, negative = inhibition, usual class: inhibitors; actives 1% (n = 220,000); AID 1461; active = well fitted curve in the direction sought with a large enough effect; inconclusive = small, poorly fitted or top-dose-only effect, or another doubt; inactive = no such curve, though single readings can be large; an effect the other way counts as inactive or inconclusive; note: potency is the fitted concentration of half-maximal effect; nearly all actives have a fitted effect of over 50% in size
Target sequence (Q6W5P4 whole entry, looked up): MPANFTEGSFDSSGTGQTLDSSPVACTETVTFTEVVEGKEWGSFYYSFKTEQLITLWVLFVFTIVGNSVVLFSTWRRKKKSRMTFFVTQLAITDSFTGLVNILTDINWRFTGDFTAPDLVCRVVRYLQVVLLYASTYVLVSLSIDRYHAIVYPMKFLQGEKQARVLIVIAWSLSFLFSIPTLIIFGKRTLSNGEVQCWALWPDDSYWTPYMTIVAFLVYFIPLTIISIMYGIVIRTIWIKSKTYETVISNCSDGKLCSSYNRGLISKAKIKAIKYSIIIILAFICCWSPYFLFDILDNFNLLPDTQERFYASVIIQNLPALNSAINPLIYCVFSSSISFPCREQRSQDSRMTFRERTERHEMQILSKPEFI
ALDH1A1 inh: blocks purified human ALDH1A1 activity | P00352 | Potency, µM (doses to about 75.3 µM), without a hit: at the highest dose activity, negative = inhibition, usual class: inhibitors | Purified ALDH1A1, NADH fluorescence, propionaldehyde substrate | actives 7.3% (n = 220,000);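 note: potency is the fitted concentration of half-maximal effect; plate controls were no enzyme wells and a reference inhibitor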
RGS12 GoLoco inh: inhibitors of human Gai1-RGS12 GoLoco interaction (red fluorophore). Potency, µM (top dose mostly 61.6 µM), for inactives: at the highest dose activity, negative = inhibition, most hits filed as inhibitors. actives 0.44% (n = 230,000). Gai1:RGS12 GoLoco peptide FP, rhodamine, 10 min. AID 880; active = well fitted inhibition curve with a large enough effect, not every such curve was filed as active; inactive = no such curve, though single readings can be large or run the other way; note: potency is the fitted concentration of half-maximal effect; nearly all actives have a fitted effect of over 30% in size
FBPA coupling cs: inhibits coupling enzyme system, counter-screen for aldolase hits; coupling enzyme system counterscreen, AmpLite Red fluorescence; activity change, negative = inhibition, % at 58.2 µM, hits read low; actives 0.67% (n = 290,000); in the data active = activity change below about -30%
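Activity here indicates interference with the coupling reaction, not aldolase inhibition. Compounds at 57.5 uM final met coupling enzymes for 10 min at RT; substrate and AmpLite Red detection followed, with a 525/598 nm fluorescence read after 20 min.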
JMJD2E inh: blocks human JMJD2E demethylase activity. AID 2147. JMJD2E catalytic domain, FDH-coupled NADH fluorescence (FDH is formaldehyde dehydrogenase). actives 1.6% (n = 230,000). Potency, µM (doses to about 57.1 µM), for inactives: at the top dose activity change, negative = inhibition, usual class: inhibitors. B2RXH2;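 note: potency is the fitted concentration of half-maximal effect; 0% = wells with enzyme and -100% = buffer wells without enzyme; nearly all actives have a fitted effect of over 50% in size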
Target sequence (B2RXH2 1-337 limits assumed): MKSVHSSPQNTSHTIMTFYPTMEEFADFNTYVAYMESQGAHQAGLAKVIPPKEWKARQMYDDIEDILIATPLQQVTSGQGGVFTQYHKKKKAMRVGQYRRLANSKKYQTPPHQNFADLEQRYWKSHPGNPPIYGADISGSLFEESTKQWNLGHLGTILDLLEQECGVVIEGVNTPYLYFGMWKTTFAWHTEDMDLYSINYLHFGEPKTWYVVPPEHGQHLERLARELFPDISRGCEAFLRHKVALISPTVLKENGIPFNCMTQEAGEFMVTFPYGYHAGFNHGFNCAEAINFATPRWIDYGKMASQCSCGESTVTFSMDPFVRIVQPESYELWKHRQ
Sfp PPTase inh: inhibitors of Bacillus subtilis Sfp phosphopantetheinyl transferase | Q9F4F7 | Biochemical Sfp PPTase activity, qHTS | Potency, µM, without a hit: largest response in the series, negative = inhibition, actives largely listed as inhibitors | actives 3.5% (n = 310,000) | AID 1490; active = well fitted curve in the direction sought with a large enough effect; inconclusive = small, poorly fitted or top-dose-only effect, or another doubt; inactive = no such curve, though single readings can be large; an effect the other way counts as inactive or inconclusive;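 note: the enzyme is Sfp with the accession as filed and its product quenches rhodamine fluorescence; potency is the fitted concentration of half-maximal effect; 0% = enzyme reaction without inhibitor and -100% = no enzyme wells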
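Buffer: 50 mM Hepes-Na pH 7.6, 10 mM MgCl2, 0.01% Nonidet P-40, 0.01% BSA. Enzyme 15 nM, pre-exposed to compound 15 min; substrates then added and fluorescence change tracked over 30 min.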
* = called active by the depositor; [ ] = remark or other dose. Most compounds without a hit are left out; they make up all but 8.5% or so of the library. Unless noted, calls come from the whole dose curve; as a rule, active = well fitted inhibition curve with a large enough effect (not every such curve was filed as active); inconclusive = small, poorly fitted or top-dose-only effect, or another doubt; inactive = no such curve, though single readings can be large or run the other way. Unless noted, % is set by controls: 0 for no effect and ±100 for the full control effect.

Results for COC(=O)C1=C(C)N(CCCC(=O)O)C(=O)NC1c1ccc(Br)cc1 (stereo not given) ?
FBPA coupling cs: 4; Sfp PPTase inh: 0%

What do the screens show for `CCOC(=O)N1CCN(S(=O)(=O)c2cc([N+](=O)[O-])ccc2C)CC1`?
NPSR antagonist: 9%; ALDH1A1 inh: -6%; RGS12 GoLoco inh: -2%; FBPA coupling cs: 1; JMJD2E inh: 3%; Sfp PPTase inh: 4%

Results for CCOc1ccc(CCNC(=O)CCNC(=O)c2ccc(Br)cc2)cc1OCC ?
Sfp PPTase inh: 9%

How did CCN(CC)CCC(c1ccc(N(C)C)cc1)c1c(OC)cc(OC)c2c(-c3ccccc3)cc(=O)oc12 (stereo not given) do in these assays?
NPSR antagonist: -34%; RGS12 GoLoco inh: 7%; FBPA coupling cs: 0; JMJD2E inh: -1%; Sfp PPTase inh: 56µM*

How did O=C1C(c2[nH]c3ccc(S(=O)(=O)O)cc3c2O)=Nc2ccc(S(=O)(=O)O)cc21 do in these assays?
ALDH1A1 inh: inconclusive; RGS12 GoLoco inh: -33%; FBPA coupling cs: -38*; Sfp PPTase inh: 22µM*

Results for COc1ccc(NC(=O)N2CCCC3(CCN(S(=O)(=O)c4ccccc4)CC3)C2)cc1 ?
ALDH1A1 inh: 14µM*; RGS12 GoLoco inh: 5%; FBPA coupling cs: 1; Sfp PPTase inh: 22%

How did C=CCSc1nc2c(c(=O)[nH]c(=O)n2C)n1C/C=C(/C)Cl do in these assays?
NPSR antagonist: -5%[46.1 µM]; ALDH1A1 inh: inconclusive; RGS12 GoLoco inh: -2%; FBPA coupling cs: 1; JMJD2E inh: 0%; Sfp PPTase inh: -5%

Results for COc1ccc(Nc2ncnc3ccccc23)c(OC)c1 ?
NPSR antagonist: -22%[46.1 µM]; ALDH1A1 inh: 10µM*; RGS12 GoLoco inh: 22%; FBPA coupling cs: -1; JMJD2E inh: 3%; Sfp PPTase inh: 4%

How did COc1cc(CNn2c(C)n[nH]c2=S)cc(Cl)c1OCc1ccccc1 do in these assays?
NPSR antagonist: -19%[46.1 µM]; ALDH1A1 inh: 28µM*; RGS12 GoLoco inh: 7%; FBPA coupling cs: 2; JMJD2E inh: -2%; Sfp PPTase inh: -16%

What do the screens show for `Cc1cc2c(c(=O)n1Cc1ccccc1)C1O[C@](c3ccsc3)(Cc3cc(C#N)ccc31)O2`?
FBPA coupling cs: -5; Sfp PPTase inh: 0%

How did COc1ccc(/C=N/NC(=O)c2cc(O)c(O)c(O)c2)cc1Cn1cc([N+](=O)[O-])cn1 do in these assays?
NPSR antagonist: -14%; ALDH1A1 inh: inconclusive; RGS12 GoLoco inh: 9%; FBPA coupling cs: -24; JMJD2E inh: 2.2µM*; Sfp PPTase inh: -121%

What do the screens show for `NC(=O)c1ccc(N=Nc2c(O)c3ccccc3[nH]c2=O)cc1`?
NPSR antagonist: 4%; ALDH1A1 inh: -8%; RGS12 GoLoco inh: -73%; FBPA coupling cs: 3; JMJD2E inh: 2%; Sfp PPTase inh: -8%

What do the screens show for `CC(/C=C/c1ccccc1)=N\Nc1nc2c(c(=O)[nH]c(=O)n2C)n1CCO`?
NPSR antagonist: -14%; RGS12 GoLoco inh: 54%; FBPA coupling cs: -1; JMJD2E inh: -5%; Sfp PPTase inh: 40µM*

What do the screens show for `CCOC(=O)N/N=C/C=C/c1ccccc1[N+](=O)[O-]`?
NPSR antagonist: -8%; ALDH1A1 inh: 10µM*; RGS12 GoLoco inh: -4%; FBPA coupling cs: 1; JMJD2E inh: 6%; Sfp PPTase inh: 3%

How did C=CCOCC/C=C1/c2ccccc2C(OC)C1C (stereo not given) do in these assays?
ALDH1A1 inh: 3%[13.5 µM]; FBPA coupling cs: 0; Sfp PPTase inh: 38%

Results for CCn1c(=O)cc(OCC(=O)NCc2ccc(C)o2)c2ccccc21 ?
NPSR antagonist: -6%[46.1 µM]; ALDH1A1 inh: 22µM*; RGS12 GoLoco inh: 3%; FBPA coupling cs: -4; JMJD2E inh: 0%; Sfp PPTase inh: 32µM*

Results for COC(=O)CNC(c1ccccc1)c1cc(Br)ccc1NC(=O)CCN1CCOCC1 (stereo not given) ?
NPSR antagonist: 12%; ALDH1A1 inh: -1%; RGS12 GoLoco inh: -14%; FBPA coupling cs: -1; JMJD2E inh: 2%; Sfp PPTase inh: 32µM*

What do the screens show for `CC1CCCN(C(c2ccccc2)c2sc3ncnn3c2O)C1` (stereo not given)?
NPSR antagonist: 2%; ALDH1A1 inh: -1%; RGS12 GoLoco inh: -3%; FBPA coupling cs: 6; JMJD2E inh: -1%; Sfp PPTase inh: 9%

What do the screens show for `COc1ccccc1CN(C)C(=O)C(NC(=O)Cc1cccc2ccccc12)C(C)C` (stereo not given)?
FBPA coupling cs: -3; Sfp PPTase inh: 10%

What do the screens show for `Cc1nnc2n(Cc3ccccc3)c(=O)c3c4c(sc3n12)COC(C)(C)C4`?
NPSR antagonist: inconclusive; ALDH1A1 inh: 13µM*; RGS12 GoLoco inh: -5%; FBPA coupling cs: 3; JMJD2E inh: -4%; Sfp PPTase inh: 11%

What do the screens show for `Cc1ccc(SCC(=O)Nc2ccc(S(=O)(=O)Nc3nccs3)cc2)cc1`?
NPSR antagonist: -8%[46.1 µM]; ALDH1A1 inh: inconclusive; RGS12 GoLoco inh: 10%; FBPA coupling cs: 6; JMJD2E inh: -7%; Sfp PPTase inh: 5%

How did O=C(CNS(=O)(=O)c1ccccc1)OCC(=O)c1ccc([N+](=O)[O-])cc1 do in these assays?
NPSR antagonist: 10%; ALDH1A1 inh: 1.1µM*; RGS12 GoLoco inh: 2%; FBPA coupling cs: -1; JMJD2E inh: 4%; Sfp PPTase inh: 79µM*

Results for CC(=O)c1cccc(NC(=O)N2CCCCCC2)c1 ?
FBPA coupling cs: 0; Sfp PPTase inh: 14%

How did CC(C)=NNC(=O)c1c(O)c2ccccc2[nH]c1=O do in these assays?
NPSR antagonist: -24%; ALDH1A1 inh: 13µM*; RGS12 GoLoco inh: 1%; FBPA coupling cs: -6; JMJD2E inh: inconclusive; Sfp PPTase inh: -6%

Results for COc1ccc(NC(=S)N2CCN(c3ccccn3)CC2)cc1OC ?
NPSR antagonist: -12%[46.1 µM]; ALDH1A1 inh: 25µM*; FBPA coupling cs: -1; JMJD2E inh: -6%; Sfp PPTase inh: inconclusive

How did COc1ccc(C(=O)c2coc3c2C(=O)C(=O)c2ccccc2-3)cc1 do in these assays?
NPSR antagonist: inconclusive; RGS12 GoLoco inh: 0%; FBPA coupling cs: -75*; JMJD2E inh: inconclusive; Sfp PPTase inh: 32µM*

How did CC1(C)Cc2c(cnn2-c2ccccc2)C(NC(=O)CCN2CCCC2=O)C1 (stereo not given) do in these assays?
FBPA coupling cs: -1; Sfp PPTase inh: 21%

What do the screens show for `COc1cccc(CN2C[C@]34C=C[C@@H](C[C@@H]3S2(=O)=O)O4)c1`?
NPSR antagonist: 15%; RGS12 GoLoco inh: -2%; FBPA coupling cs: 1; JMJD2E inh: 10%; Sfp PPTase inh: 89µM*
